# Results as given in PubChem BioAssay (Tox21).
# Records with an inconclusive call do not appear. Activity calls are given as the source filed them. Calls follow the shape of the dose curve; as a rule, active = well fitted cell-killing curve with a large enough effect in the repeat runs; inconclusive = weak or mixed curves, or effect the other way; inactive = flat fitted curve, though single readings scatter.
# Test: cAMP Responsive Elements (CRE) small molecule antagonists, cell-based qHTS assay: qHTS cell viability counter screen (AID 2060913); also: nearly all actives have a fitted effect of over 40% in size
# Settings: CRE-bla HEK293T viability, CellTiter-Glo luminescence, 5 h; series mostly up to 92.4 µM; viability change, negative = cytotoxic: at the top concentration
# Summary of the method: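 Cytotoxicity counter screen multiplexed with the CRE-bla antagonist read: HEK293T cells in DMEM with dialyzed FBS and 25 mM HEPES were treated 3 hrs under 0.25 uM final NKH477, then viability measured by CellTiter-Glo luminescence.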
# % is scaled to controls: 0 for no effect and ±100 for the full control effect; potency is read from the fitted curve at half-maximal effect.
SMILES,"viability change, negative = cytotoxic",Potency
COc1ccc2c(c1OC)CN1CCc3cc4c(cc3C1C2)OCO4 (centres undefined),-4.17% [at 42.5 µM] (inactive),
O=C1c2ccccc2C(=O)C1C(=O)C(c1ccccc1)c1ccc(Cl)cc1 (centres undefined),-15% (inactive),
Nc1c(Cl)c(Cl)c(Cl)c(Cl)c1Cl,-4.03% (inactive),
CC(=O)c1ccc(-c2ccccc2)cc1,-1.32% (inactive),
Nc1ccc(Sc2ccc(N)cc2)cc1,4.2% (inactive),
CCCCCCCCCC[N+](C)(C)CCCCCCCCCC,,30.6 µM (active)
CC(Cc1ccccc1)NCc1ccccc1Cl (centres undefined),-3.12% [at 42.5 µM] (inactive),
O=C(OC1CCCCC1)c1ccccc1C(=O)OC1CCCCC1,-17% (inactive),
COc1cc(OC)nc(NC(=O)NS(=O)(=O)c2ncccc2OCC(F)(F)F)n1,-5.34% (inactive),
CC(CCc1ccccc1)NC(C)C(O)c1ccc(O)cc1 (centres undefined),7.98% [at 42.5 µM] (inactive),
O.O.O.O=C([O-])[C@H]([O-])[C@@H]([O-])C(=O)[O-].O=C([O-])[C@H]([O-])[C@@H]([O-])C(=O)[O-].[K+].[K+].[Sb+3].[Sb+3],-0.648% (inactive),
CCCSP(=S)(OCC)Oc1ccc(SC)cc1 (centres undefined),-10.1% (inactive),
COc1ccc(C(=O)c2c(C)n(CCN3CCOCC3)c3ccccc23)cc1,4.47% [at 42.5 µM] (inactive),
CC(C)(C)OOC(C)(C)CCC(C)(C)OOC(C)(C)C,6.58% (inactive),
COCC(C)N(C(=O)CCl)c1c(C)csc1C (centres undefined),2.47% (inactive),
Clc1ccc(C(c2ccccc2Cl)C(Cl)(Cl)Cl)cc1 (centres undefined),-19.3% (inactive),
CCCCCCCCSC(=O)Oc1cc(Cl)nnc1-c1ccccc1,2.5% (inactive),
O=c1c2ccccc2c(=O)c2c1cc(Cl)c1[nH]c3c([nH]c12)c(Cl)cc1c(=O)c2ccccc2c(=O)c13,1.78% (inactive),
CCNS(=O)(=O)C(F)(F)C(F)(F)C(F)(F)C(F)(F)C(F)(F)C(F)(F)C(F)(F)C(F)(F)F,8.62% (inactive),
